# In PubChem BioAssay (NCATS):
# Inconclusive results are not listed. Values without a mark were called inactive. Calls of active or inactive are those of the source. Unless noted, calls come from the whole dose curve.
# System: not listed separately
# Assay: A High-Content qHTS Against Drug Library for the Identification of Small Molecules that Inhibit DYT1 Early Onset Primary Dystonia-Associated Cell Pathology (AID 1645839)
# Conditions: HEK293 Flp-In EGFP-delE TorsinA, punctate imaging, 48 h; series mostly up to 46.1 µM; % pathology change, negative = correction: at the top concentration
# Method in brief: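 High-content imaging quantified EGFP-TorsinA mislocalization in HEK293-derived cells inducibly expressing DYT1 mutant torsinA, after 48 h exposure to compound given together with tetracycline induction. Cell count served as a toxicity channel alongside %pathology.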
# Potency is the fitted concentration of half-maximal effect.
Structure (SMILES),"% pathology change, negative = correction",Potency
CN(C)CC/C=C1/c2ccccc2COc2ccc(CC(=O)O)cc21,10.8%,
NCCCC[C@H](N[C@@H](CCc1ccccc1)C(=O)O)C(=O)N1CCC[C@H]1C(=O)O,-1.67%,
CN(C)CC/C=C1\c2ccccc2Sc2ccc(Cl)cc21,,12.6 µM (active)
CCCCS(=O)(=O)N[C@@H](Cc1ccc(OCCCCC2CCNCC2)cc1)C(=O)O,-5.23%,
OCc1ccccc1O,2.62%,
CCOC(=O)[C@H](CCc1ccccc1)N[C@@H](C)C(=O)N1Cc2ccccc2C[C@H]1C(=O)O,-2.2%,
CNC(=O)CN(CCN(CCN(CC(=O)[O-])CC(=O)NC)CC(=O)[O-])CC(=O)[O-].O.[Gd+3],-13.6%,
O=c1[nH]c(=O)n([C@H]2CCCO2)cc1F,6.05%,
CCOC(=O)c1cccc(N)c1,17.4%,
COc1cc2c(cc1OC)C(C(C(=O)N(CCc1ccc(OC)c(OC)c1OC)CCc1ccc(OC)c(OC)c1OC)c1ccccc1)=NCC2 (stereo unspecified),-26.8%,
CN(C)CCOc1ccccc1Cc1ccccc1,-20.5%,
CCCC(=O)Nc1ccc(OCC(O)CNC(C)C)c(C(C)=O)c1 (stereo unspecified),1.55%,
CC(C)COC(=O)c1ccc(N)cc1,-13.1%,
O=C1[C@H]2CCCC[C@H]2C(=O)N1CCCCN1CCN(c2nsc3ccccc23)CC1,-5.45%,
O=c1ccc2ccccc2o1,7.65%,
NCCC(O)(P(=O)(O)O)P(=O)(O)O,3.63%,
NC(CO)(CO)CO,3.07%,

Structure (SMILES),"% pathology change, negative = correction",Potency
CC(C)(CO)[C@@H](O)C(=O)NCCCO,-4.84%,
CC1(C)O[C@@H]2C[C@H]3[C@@H]4CCC5=CC(=O)CC[C@]5(C)[C@@]4(F)[C@@H](O)C[C@]3(C)[C@]2(C(=O)CCl)O1,-16.2%,
COc1cc(OC)cc(OC)c1,3.65%,
CCCCCCCCCCCCCCNCCO,1.72%,
CCN1CCCC1=O,6.86%,
NC(CS)C(=O)O (stereo unspecified),16.4%,
CC[C@@H](CO)NCCN[C@@H](CC)CO,10.7%,
C[C@H](O)C(=O)Nc1c(I)c(C(=O)NC(CO)CO)c(I)c(C(=O)NC(CO)CO)c1I,10.4%,
CC(C)(C(=O)c1cccnc1)c1cccnc1,13.9%,
O=C1OCCN1/N=C/c1ccc([N+](=O)[O-])o1,-0.9%,
C[C@H]1[C@H](NC(=O)/C(=N/OC(C)(C)C(=O)O)c2csc(N)n2)C(=O)N1S(=O)(=O)O (stereo in doubt),0.516%,
COc1cc(/C=C/C(=O)O[C@H]2CC[C@]34C[C@]35CC[C@]3(C)[C@@H]([C@H](C)CCC=C(C)C)CC[C@@]3(C)[C@@H]5CC[C@H]4C2(C)C)ccc1O,8.88%,
NC[C@H]1O[C@H](O[C@H]2[C@H](O)[C@@H](O[C@H]3O[C@H](CO)[C@@H](O)[C@H](N)[C@H]3O)[C@H](N)C[C@@H]2N)[C@H](N)[C@@H](O)[C@@H]1O,10.2% [at 19.1 µM],
Nc1ccc(/C=C/c2ccc(N)cc2S(=O)(=O)O)c(S(=O)(=O)O)c1,12.8% [at 0.369 µM],
CN1CCN(C(c2ccccc2)c2ccccc2)CC1,-4.68%,
NC(=O)CC[C@@H]1NC(=O)[C@H](Cc2ccccc2)NC(=O)[C@H](Cc2ccc(O)cc2)NC(=O)CCSSC[C@@H](C(=O)N2CCC[C@H]2C(=O)N[C@@H](CCCN=C(N)N)C(=O)NCC(N)=O)NC(=O)[C@H](CC(N)=O)NC1=O,6.43%,
OC(CCN1CCCCC1)(c1ccccc1)c1ccccc1,3.89%,

# Target: Cytochrome P450 2D6 (Homo sapiens) (UniProt P10635)
# Sequence (P10635 whole entry, looked up): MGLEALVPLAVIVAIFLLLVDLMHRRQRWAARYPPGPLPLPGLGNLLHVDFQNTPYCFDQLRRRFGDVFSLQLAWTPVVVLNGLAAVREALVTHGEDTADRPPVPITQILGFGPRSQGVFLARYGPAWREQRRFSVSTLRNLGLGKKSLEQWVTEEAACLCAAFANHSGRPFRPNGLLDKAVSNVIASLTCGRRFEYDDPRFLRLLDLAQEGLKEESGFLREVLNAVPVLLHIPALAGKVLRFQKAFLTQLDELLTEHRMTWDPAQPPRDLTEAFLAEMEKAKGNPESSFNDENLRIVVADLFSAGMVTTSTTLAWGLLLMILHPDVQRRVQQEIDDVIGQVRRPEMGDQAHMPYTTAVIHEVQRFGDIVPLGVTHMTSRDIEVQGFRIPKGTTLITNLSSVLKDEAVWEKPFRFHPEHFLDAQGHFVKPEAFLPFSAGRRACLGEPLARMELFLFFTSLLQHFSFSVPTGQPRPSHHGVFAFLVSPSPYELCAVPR
# Assay: Cytochrome P450 family 2 subfamily D member 6 (CYP2D6) small molecule antagonists: luciferase biochemical (cell-free) qHTS assay (AID 1645840; active = well fitted inhibition curve with a large enough effect in the repeat runs; note: nearly all actives have a fitted effect of over 55% in size; for activity change, negative = inhibition: % is set by controls: 0 for no effect and ±100 for the full control effect)
# Conditions: P450-Glo CYP2D6 enzyme, luciferin luminescence, 1 h; series mostly up to 57.4 µM; activity change, negative = inhibition: at the top concentration
# Method in brief: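 P450-Glo CYP2D6 system: proluciferin substrate converted by enzyme to luciferin, read by luminescence proportional to activity. Enzyme-substrate mix with compound 10 min at room temperature, then NADPH regeneration 1 h before detection reagent.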
Structure (SMILES),"activity change, negative = inhibition",Potency
CN(C)CC/C=C1/c2ccccc2COc2ccc(CC(=O)O)cc21,3.44%,
NCCCC[C@H](N[C@@H](CCc1ccccc1)C(=O)O)C(=O)N1CCC[C@H]1C(=O)O,3.58%,
CN(C)CC/C=C1\c2ccccc2Sc2ccc(Cl)cc21,,1.23 µM (active)
CCCCS(=O)(=O)N[C@@H](Cc1ccc(OCCCCC2CCNCC2)cc1)C(=O)O,3.86%,
OCc1ccccc1O,2.39%,
CCOC(=O)[C@H](CCc1ccccc1)N[C@@H](C)C(=O)N1Cc2ccccc2C[C@H]1C(=O)O,,inactive
CNC(=O)CN(CCN(CCN(CC(=O)[O-])CC(=O)NC)CC(=O)[O-])CC(=O)[O-].O.[Gd+3],11.8%,
O=c1[nH]c(=O)n([C@H]2CCCO2)cc1F,-2.29%,
CCOC(=O)c1cccc(N)c1,1.94%,
COc1cc2c(cc1OC)C(C(C(=O)N(CCc1ccc(OC)c(OC)c1OC)CCc1ccc(OC)c(OC)c1OC)c1ccccc1)=NCC2 (stereo unspecified),,12.3 µM (active)
CN(C)CCOc1ccccc1Cc1ccccc1,,1.95 µM (active)
CCCC(=O)Nc1ccc(OCC(O)CNC(C)C)c(C(C)=O)c1 (stereo unspecified),2.71%,
O=C1[C@H]2CCCC[C@H]2C(=O)N1CCCCN1CCN(c2nsc3ccccc23)CC1,,12.3 µM (active)
O=c1ccc2ccccc2o1,3.19%,
NCCC(O)(P(=O)(O)O)P(=O)(O)O,6.8%,
NC(CO)(CO)CO,3.56%,

Structure (SMILES),"activity change, negative = inhibition",Potency
CC(C)(CO)[C@@H](O)C(=O)NCCCO,-2.47%,
CC1(C)O[C@@H]2C[C@H]3[C@@H]4CCC5=CC(=O)CC[C@]5(C)[C@@]4(F)[C@@H](O)C[C@]3(C)[C@]2(C(=O)CCl)O1,-8.87%,
COc1cc(OC)cc(OC)c1,2.38%,
CCCCCCCCCCCCCCNCCO,,6.17 µM (active)
CCN1CCCC1=O,-4.04%,
NC(CS)C(=O)O (stereo unspecified),11.5%,
CC[C@@H](CO)NCCN[C@@H](CC)CO,3.33%,
C[C@H](O)C(=O)Nc1c(I)c(C(=O)NC(CO)CO)c(I)c(C(=O)NC(CO)CO)c1I,5.6%,
CC(C)(C(=O)c1cccnc1)c1cccnc1,16%,
C[C@H]1[C@H](NC(=O)/C(=N/OC(C)(C)C(=O)O)c2csc(N)n2)C(=O)N1S(=O)(=O)O (stereo in doubt),4.05%,
COc1cc(/C=C/C(=O)O[C@H]2CC[C@]34C[C@]35CC[C@]3(C)[C@@H]([C@H](C)CCC=C(C)C)CC[C@@]3(C)[C@@H]5CC[C@H]4C2(C)C)ccc1O,8.88%,
NC[C@H]1O[C@H](O[C@H]2[C@H](O)[C@@H](O[C@H]3O[C@H](CO)[C@@H](O)[C@H](N)[C@H]3O)[C@H](N)C[C@@H]2N)[C@H](N)[C@@H](O)[C@@H]1O,6.98% [at 23.9 µM],
Nc1ccc(/C=C/c2ccc(N)cc2S(=O)(=O)O)c(S(=O)(=O)O)c1,18.7% [at 0.91 µM],
CN1CCN(C(c2ccccc2)c2ccccc2)CC1,,4.9 µM (active)
NC(=O)CC[C@@H]1NC(=O)[C@H](Cc2ccccc2)NC(=O)[C@H](Cc2ccc(O)cc2)NC(=O)CCSSC[C@@H](C(=O)N2CCC[C@H]2C(=O)N[C@@H](CCCN=C(N)N)C(=O)NCC(N)=O)NC(=O)[C@H](CC(N)=O)NC1=O,11.3%,
OC(CCN1CCCCC1)(c1ccccc1)c1ccccc1,,0.617 µM (active)
